The sample as a whole holds a higher share of hits than the screen did.
LmPK inh = inhibitors of Leishmania mexicana pyruvate kinase; AID 1721; hit rate 0.37% among 290,000; purified LmPK, Kinase-Glo ATP luminescence, 1 h; Potency, µM (titrated, usually from 57.5 µM), most hits filed as inhibitors; Q27686; active = well fitted curve in the direction sought with a large enough effect; inconclusive = small, poorly fitted or top-dose-only effect, or another doubt; inactive = no such curve, though single readings can be large; an effect the other way counts as inactive or inconclusive
Target sequence (Q27686 whole entry, looked up): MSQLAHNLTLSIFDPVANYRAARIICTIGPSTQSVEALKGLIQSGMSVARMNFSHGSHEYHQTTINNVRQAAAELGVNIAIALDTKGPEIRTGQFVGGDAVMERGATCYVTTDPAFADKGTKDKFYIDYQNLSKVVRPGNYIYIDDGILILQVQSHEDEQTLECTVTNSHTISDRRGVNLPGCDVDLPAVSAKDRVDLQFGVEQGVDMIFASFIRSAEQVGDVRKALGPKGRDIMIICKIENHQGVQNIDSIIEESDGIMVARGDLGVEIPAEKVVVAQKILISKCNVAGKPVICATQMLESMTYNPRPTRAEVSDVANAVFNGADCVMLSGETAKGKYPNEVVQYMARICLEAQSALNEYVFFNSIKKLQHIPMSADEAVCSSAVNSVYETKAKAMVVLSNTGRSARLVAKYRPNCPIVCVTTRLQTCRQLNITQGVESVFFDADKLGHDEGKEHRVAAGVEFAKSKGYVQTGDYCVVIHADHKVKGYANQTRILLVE
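Kinase-Glo luminescence read after 1 h RT reaction of 0.1 nM LmPK with 0.5 mM PEP and 0.1 mM ADP. Activity scaled between uninhibited and enzyme-free controls.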
Cycloheximide cs = affects cycloheximide protein synthesis inhibition readout, counter-screen; AID 2314; hit rate 12% among 300,000; cell reporter, cycloheximide protein synthesis inhibition counterscreen; max response, %; in the data active = max response mostly above about 13%, no sharp cut-off; inactive = mostly below about 14%; also: read at 38.3 µM for the half of the compounds with a filed dose
SARS PLpro yeast = SARS-CoV PLP inhibition in yeast; Potency, µM (series often up to 32.9 µM), hits mostly activators; S. cerevisiae expressing SARS-CoV PLpro, growth rescue; hit rate 0.19% among 330,000; AID 485353; also: nearly all actives have a fitted effect of over 55% in size
Tb PYK inh = inhibitors of Trypanosoma brucei pyruvate kinase; Q57TT1; TbPYK enzyme, Kinase-Glo Plus ATP luminescence, 45 min; Potency, µM (doses to about 76.8 µM), actives largely listed as inhibitors; hit rate 0.12% among 410,000; AID 624173; active = well fitted curve in the direction sought with a large enough effect; inconclusive = small, poorly fitted or top-dose-only effect, or another doubt; inactive = no such curve, though single readings can be large; an effect the other way counts as inactive or inconclusive; also: nearly all actives have a fitted effect of over 50% in size
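ADP (130 uM final) triggers the TbPYK reaction after compound addition; incubation is 45 min at room temperature. Kinase-Glo Plus is then added and luminescence imaged. Normalized data are fitted to concentration-effect curves.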
NS1 inh = blocks influenza NS1 protein function; Potency, µM (top dose mostly 46.1 µM); hit rate 0.4% among 270,000; also: actives are rising curves; nearly all actives have a fitted effect of over 50% in size
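S. cerevisiae expressing influenza A NS1, grown in glucose, washed, then diluted 1:100 into pH 6.0 -URA galactose medium with 23 nl compound. Growth recovery read as OD600; NS1-free strain serves as control.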
Shiga toxin inh = Shiga toxin inhibition; Vero cells, Shiga toxin protein synthesis inhibition reporter; inhibition, % at 38.7 µM; hit rate 9.2% among 290,000; in the data active = inhibition mostly above about 28%, no sharp cut-off; inactive = mostly below about 43%
A number is an active result; . = inactive; ? = inconclusive; / = not tested or not shown. Unless noted, calls follow the shape of the full dose curve.

SMILES	LmPK inh	Cycloheximide cs	SARS PLpro yeast	Tb PYK inh	NS1 inh	Shiga toxin inh
CCCN1C(=O)/C(=C/c2nc3ccccc3c(=O)[nH]2)c2ccccc21	.	.	.	.	.	.
O=C(Nc1cccc(S(=O)(=O)NCc2ccco2)c1)c1cc(-c2ccccc2)nc2ccccc12	.	36	.	.	.	.
Cc1nc(C)c(C(=O)C2=C(O)C(=O)N(CCN(C)C)C2c2cccs2)s1 (centres undefined)	.	.	.	.	.	.
O=c1c2[nH]c3ccccc3c2ncn1CCC1=CCCCC1	.	.	.	.	.	.
Cc1nn(CCCC(=O)NC2CCC(C)CC2)c(=O)c2nn(-c3ccccc3)c(C)c12 (centres undefined)	.	.	.	.	.	.
N/C(Cc1cccc2ccccc12)=N\OC(=O)Cc1cccs1	.	49	.	.	.	62
Cc1ccc(CC(=O)Nc2nccs2)cc1	.	.	.	.	.	.
COc1ccc(C2CC(=O)N3CN(c4ccc(C)c(Cl)c4)CSC3=C2C#N)cc1OC (centres undefined)	.	.	.	?	.	.
C[C@@H]1CCN(C(=O)CC#N)C[C@@H]1N(C)c1ncnc2[nH]ccc12	/	/	/	.	/	/
Fc1cc(F)c2nc(N3CCCCC3)sc2c1	?	78	.	.	.	115
CC(=NNC(=S)N1CC2CCC(CC2)C1)c1ccncn1	/	/	/	.	/	/
COc1cccc(C(=O)Nc2nnc(-c3cccs3)s2)c1	.	24	.	.	.	89
COc1cccc(NC(=O)C(=O)N/N=C/c2ccc3c(c2)OCO3)c1	.	26.4	.	.	.	.
Cc1ccc(CNC(=O)c2ccc(CSCc3ccccc3Cl)o2)cc1	/	/	/	.	/	/
O=C(Nc1nccs1)c1ccc2c(=O)n3c(nc2c1)CCCCC3	.	19	.	.	.	98
Cc1cc(Nc2ccccc2)nn1C(=O)c1ccc([N+](=O)[O-])cc1	.	.	.	.	.	.
COc1ccccc1CC(=O)NCc1csc(-c2cccs2)n1	.	46.6	.	.	.	68.0
CCOC(=O)N1CCN(C(=O)c2cc(COc3ccc(F)cc3F)on2)CC1	.	49.3	.	.	.	87.9
CC1(C(=O)NS(=O)(=O)c2ccc(Cl)cc2)CCN1C(=O)Cc1ccccc1Cl (centres undefined)	/	/	/	.	/	/
Cc1cc(C2=NNC(=Nc3ccccc3)SC2)c(C)n1C	.	35	.	?	.	69
COc1ccc(NC(=O)Cn2c(SCc3ccc(F)cc3)nc3cccnc32)cc1OC	/	/	/	.	/	/
Cc1cc2nc(-c3ccccc3Br)n(/C=C(\c3ccccc3)n3c(=O)[nH]c4ccccc43)c2cc1C	/	/	/	.	/	/
CCc1ccccc1-n1c(SCC(=O)Nc2ccc(C)cc2)nc2n[nH]c(C)c2c1=N	/	/	/	.	/	/
CCOc1ccc(C(=O)Nc2ccc3oc(-c4ccc(C)cc4C)nc3c2)cc1Br	/	/	/	.	/	/
COc1cc(CNCCc2ccccc2)ccc1OCC(N)=O	.	.	.	.	.	.
SMILES	LmPK inh	Cycloheximide cs	SARS PLpro yeast	Tb PYK inh	NS1 inh	Shiga toxin inh
CCOc1ccc(NC(=O)c2cc(SC)ccc2Cl)cc1	.	.	.	.	.	.
O=C(NC(=S)Nc1cccc2[nH]ncc12)c1ccccc1	.	36	.	.	/	58
CC(Sc1nncs1)C(=O)Nc1ccc2c(c1)OCO2 (centres undefined)	.	11	.	.	.	.
O/N=C/c1ccnc(SCc2ccc(Cl)cc2)n1	.	51	.	.	.	75
CCOc1ccc(C(=O)NCC(=O)OCc2csc(-c3ccccc3)n2)cc1	.	.	.	.	.	.
O=C(CN1C(=O)COc2ccccc21)N1CCCC1	.	.	.	.	?	.
CC(C)c1onc(C(=O)Nc2ccc3c(c2)OCO3)c1[N+](=O)[O-]	.	33	.	.	.	52
CCC(C(=O)OC)n1cnc2c(nnn2-c2ccccc2)c1=O (centres undefined)	.	.	.	.	.	.
COc1cc(Cl)ccc1OC1(C)CCN(Cc2ccc3ccccc3c2)C1 (centres undefined)	/	/	/	.	/	/
CC(C)Sc1nc2ccc(Br)cc2[nH]1	.	36	.	.	.	88
CCc1nnc(NC(=O)c2ccc(OC)cc2)s1	.	28	.	.	/	93
CCc1nnc(NC(=O)c2nc(S(=O)(=O)Cc3cccc(C)c3)ncc2Cl)s1	.	58.2	.	.	.	74.5
CC(O)(c1cccc(F)c1)c1nc(-c2cnc3ccccc3c2)cs1 (centres undefined)	/	/	/	.	/	/
CCOc1ccc(-c2ccc(SCC)nn2)cc1	11.2µM	29.2	.	?	.	75.4
O=C(OCC(=O)C12CC3CC(CC(C3)C1)C2)c1cnccn1	.	.	.	.	.	.
CCc1ccc(NC(=O)CSc2ccc(-c3sc(-c4ccccc4)nc3C)nn2)cc1	/	/	/	.	/	/
CC1SCC(=NOCc2ccccc2)CS1 (centres undefined)	.	38.2	.	.	.	114.3
CCc1c(C)c2ccc(O)c(CN3CCN(c4ccc(OC)cc4)CC3)c2oc1=O	/	/	/	.	/	/
Cc1cc(C)cc(N(CC(=O)NCc2ccccc2Cl)S(=O)(=O)c2c(C)noc2C)c1	/	/	/	.	/	/
CN(C)/C=C/C(=O)c1ccc(-n2cccc2)cc1	.	30	.	.	/	75
O=C1/C(=C\c2ccco2)NC(=S)N1c1ccccc1	.	18	.	.	.	.
Cc1cc(C)nc(SCC(=O)N/N=C/c2ccc3c(c2)OCO3)n1	.	39	.	.	.	60
Cn1c(-c2ccc(F)cc2)cnc1SCC(=O)N1CCCCC1	.	33	.	.	.	.
CCOC(=O)Nc1cc(OC)cc2ccc(C)nc12	/	/	/	.	/	/
CCn1c(=O)c2cc(C(=O)N3CCOCC3)sc2c2ccccc21	.	.	.	.	.	.
SMILES	LmPK inh	Cycloheximide cs	SARS PLpro yeast	Tb PYK inh	NS1 inh	Shiga toxin inh
CCCCC(=O)NC(c1ccc(C(C)C)cc1)c1ccc2cccnc2c1O (centres undefined)	.	.	7.08µM	.	.	.
CN(C)c1ccc(N=Nc2ccccc2C(=O)OCC(=O)N(C)c2ccccc2)cc1	.	34	.	.	.	.
O=C(CCC1CCCCC1)Nc1nccs1	.	29	.	.	.	77
Cc1nc(N)sc1-c1csc(N(C)c2ccc(O)cc2)n1	.	23	.	.	?	66
COc1ccc([C@@H]2[C@@H]3C(=O)N(C(C)(C)C)C(=O)[C@@H]3[C@]3(CC(C)C)C(=O)N(c4ccccc4)C(=O)N23)cc1	.	15.7	.	.	.	.
O=C(c1ccc2c(c1)OCO2)N1CCCCC1	/	.	/	/	/	.

Source: PubChem BioAssay
